For 39 compounds, AC50 results are on record in PubChem BioAssay AID504727 (Broad Institute, 2011).

SMILES strings stand for the structures. The source made the active and inactive calls.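 How the source made its calls: active means fitted half-maximal concentration AC50 at or below ten times the highest valid tested dose, with signal falling as DNA is displaced (actives reach about 34 µM in these data); inconclusive means flat fit at moderate signal loss, or poor fit quality; inactive means the rest, including signal rising instead of falling.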

The nature of the assay: acridine orange-DNA binding displacement – biochemical, fluorescence polarization, cherry-picked samples, set 2, artefact control for KSHV LANA DNA-binding inhibitor project, dose response (AID 504727). The following applies: series mostly up to 35 µM. For orientation: Fluorescence polarisation rises when a labelled molecule tumbles more slowly, as on binding a larger partner.
As to `CCNC(=O)COC(=O)c1cccc(Br)c1`, the AC50 (usually the concentration giving half of the maximal activity seen) was “inactive”.
Next, `CCOC(=O)C1Nc2ccc(C(=O)O)cc2C2C=CCC12` (centres undefined): “inactive”; `O=C1NC(=S)S/C1=C\C=C\c1ccc([N+](=O)[O-])o1`: “inactive”.
Regarding `C=C1c2cccc(O)c2C(O)=C2C(=O)[C@]3(O)C(O)=C(C(N)=O)C(=O)[C@@H](N(C)C)[C@@H]3[C@@H](O)[C@H]12`, the AC50 result was “inactive”.
Turning to `CCN(C(=O)COC(=O)c1ccc([N+](=O)[O-])o1)C1CCCCC1`, the AC50 result was “inactive”.
Regarding `COc1cccc(NC(=O)CN(C)CC(=O)NCc2ccco2)c1`, the AC50 result was “inactive”.
Take `O=C(CN1CC[C@@]2(O)CCCC[C@H]2[C@@H]1c1ccc(F)cc1)NCc1ccco1`: the AC50 result was “inactive”.
Next, `O=S(=O)(O)c1cc(Cl)cc(N=Nc2ccc(O)cc2O)c1O`: “inactive”.
Take `O=C(O)CCCCCn1c(SCC(=O)c2ccc(O)c(O)c2)nc2ccsc2c1=O`: the AC50 was 23.8 µM (active).
On to `NNC(=S)Nc1ccc(S(=O)(=O)N2CCOCC2)cc1`, for which the AC50 result was “inactive”.
With `Cc1ccc(NC(=O)c2ccc(Cl)c(S(=O)(=O)N3CCc4ccccc43)c2)nc1`, the AC50 entry was “inactive”.
Take `COc1cccc(OC)c1C(=O)Nc1cc(C)on1`: the AC50 entry was “inactive”.
For `CCOC(=O)[C@H]1[C@H]2COc3cc(OC)ccc3[C@@H]2N2C(=O)CN(Cc3ccc(OC)cc3)C(=O)[C@@]12C`, the AC50 result is “inactive”.
Next, `O=C(O)c1ccc(NS(=O)(=O)c2ccc3c(c2)C2C=CCC2C(c2ccccc2F)N3)cc1` (centres undefined): “inactive”; `FC(F)(F)c1nnc(-c2ccccc2)nc1N1CCCC1`: “inactive”; `CCN(CC)c1ccc2cc(S(=O)(=O)c3ccc(Cl)cc3)c(=O)oc2c1`: 6.87 µM (active).
To `Cc1[nH][nH]c(=O)c1C(c1ccc(-c2ccc(Cl)c(C(=O)O)c2)o1)c1c(C)[nH][nH]c1=O` belongs “inactive”.
As for `Cc1cccc(N2C(=O)c3cccc4c(N(C)CCO)ccc(c34)C2=O)c1`, the AC50 result was “inactive”.
As for `Cc1cc(-c2nnc(SCC(=O)Nc3ccccc3)n2C)no1`, the AC50 entry was “inactive”.
To `Oc1ccc(-c2nc3ccccn3c2NCc2ccco2)cc1` belongs “inactive”.
Consider `COC(=O)c1ccc(Oc2nc(Nc3ccc(F)cc3)nc(N3CCCC3)n2)cc1`, for which the AC50 entry is “inactive”.
As for `Cc1cc[n+](-c2[nH]c(=O)sc2/C=N/N=C(\[O-])c2ccccc2)cc1C`, the AC50 is 12.9 µM (active).
As for `Cn1c(N)c(C(=O)COC(=O)c2ccc(Cl)c(S(=O)(=O)N3CCCC3)c2)c(=O)n(C)c1=O`, the AC50 entry was “inactive”.
In the case of `Cc1cc(C(F)(F)F)c2c(N)c(C(=O)Nc3cc(C)on3)sc2n1`, the AC50 result is “inactive”.
Turning to `CCOc1ccc(/C=C2\CCCc3c2nc2ccccc2c3C(=O)O)cc1OC`, the AC50 is 1.73 µM (active).
Next, `O=C(CCn1c(=S)oc2ccccc21)N1CCN(c2ccc(F)cc2)CC1`: “inactive”; `Nc1cccc2cc(S(=O)(=O)O)ccc12`: “inactive”.
Next, `O=C1c2cccc3c(N4CCCCC4)ccc(c23)C(=O)N1c1cccc(O)c1`: “inactive”; `COC(=O)c1ccccc1OCC(=O)N1CCN(c2ccc(Cl)cc2)CC1`: “inactive”.
On to `COc1ccc(NC(=O)NS(=O)(=O)c2ccc(C)cc2)cn1`, for which the AC50 entry was “inactive”.
To `CC(=O)N/C(=C/c1ccc(OS(=O)(=O)c2ccc(C)cc2)cc1)C(=O)Nc1ccc(C(=O)O)cc1` belongs “inactive”.
For the compound `O=C(O)/C=C/c1ccccc1Oc1ccccc1`, the AC50 entry is “inactive”.
With `Cc1nnc(NC(=O)CN2C(=O)NC3(CCCC3)C2=O)s1`, the AC50 result is “inactive”.
Take `O=C(O)/C(=C\c1cccs1)Sc1nnc(-c2ccc(F)cc2)o1`: the AC50 entry is “inactive”.
Turning to `NC1=NC[C@@H](Cc2ccc(O)cc2)N1CCc1cc(C(F)(F)F)cc(C(F)(F)F)c1`, the AC50 entry was “inactive”.
To `CC(C)(C)OC(=O)C[C@@H]1C/C=C\C[C@H](CC(=O)N(CCO)Cc2ccccc2)C(=O)N[C@@H](c2ccccc2)COC1=O` belongs “inactive”.
In the case of `CN1C(=O)NC(c2ccccc2[N+](=O)[O-])C2=C1CCCC2=O` (centres undefined), the AC50 was 29.7 µM (active).
Next, `O=C(O)CN1C(=O)/C(=C\c2cc(Br)ccc2OCc2ccc([N+](=O)[O-])cc2)SC1=S`: “inactive”; `Nc1ccc2cc3[nH]c4cc(N)ccc4c3nc2c1`: 1.48 µM (active).
